Source: ChEMBL document CHEMBL3988442, “University of Dundee, Small-Polar-MMV Screening Library” (2021)
Hit rate of the full screen: of about 66,000 compounds, about 960 (1.5%) showed an effect of 50% or more. Many of the other results were omitted from the sample, so strong results are more common in it than they were.

Test system: Trypanosoma brucei
Experiment: Trypanosoma brucei 72 hour study
Format: functional, organism-based
Set-up: scale not given: in the data most compounds retested in dose-response had high values

Cc1nnsc1C(=O)N1CCCC(n2nnc3cc(F)ccc32)C1 (stereo unspecified)
Percent Effect (30.3 µM, […]): 2.47%

CC1COCCN1Cc1nc(-c2ccsc2)no1 (stereo unspecified)
Percent Effect (30.3 µM, […]): -0.3401%
Percent Effect (10 mM, 10 mM as filed; unlikely as a test dose): -39.38%

CC(C)N1CCO[C@@H]2CN(S(=O)(=O)c3cccs3)CC[C@@H]2C1.O=C(O)C(F)(F)F
Percent Effect (30.3 µM, […]): -39.91%

COc1ccc(OC)c(CN2CCc3nc4ccsc4c(=O)n3CC2)c1.Cl
Percent Effect (30.3 µM, […]): 12.93%

OC[C@H]1CCCN1c1nccc(-c2c[nH]nc2C2CCCCC2)n1
Percent Effect (30.3 µM, […]): 98.96%

OC[C@@H]1CCCN1c1nccc(-c2c[nH]nc2-c2ccncc2)n1
Percent Effect (30.3 µM, […]): 21.87%

OC[C@H]1CCCN1c1nccc(-c2cncnc2C2CCCCC2)n1
Percent Effect (30.3 µM, […]): -14.29%

CCc1noc(C(C)N(C)CC(=O)Nc2ccc(Br)cc2C)n1 (stereo unspecified)
Percent Effect (30 µM, 30.03 µM): -22.21%

COc1ncccc1CN1C[C@@H]2COC[C@]2(COCC(=O)N(C)C)C1.O=C(O)C(F)(F)F.O=C(O)C(F)(F)F
Percent Effect (30 µM, 30.03 µM): -7.446%

CC(C)c1nccc(C2(c3ccccc3Cl)CCNCC2)n1
Percent Effect (30 µM, 30.03 µM): -6.514%

Clc1ccccc1C1(c2ccnc(C3CCCC3)n2)CCNCC1
Percent Effect (30 µM, 30.03 µM): 101.7%

Clc1ccccc1C1(c2ccnc(CC3CC3)n2)CCNCC1
Percent Effect (30 µM, 30.03 µM): 25.18%

Clc1ccccc1C1(c2ccnc(C3CC3)n2)CCNCC1
Percent Effect (30 µM, 30.03 µM): -58.64%

Clc1ccccc1C1(c2ccnc(-c3ncccn3)n2)CCNCC1
Percent Effect (30 µM, 30.03 µM): 30.19%

CC(C)(C)c1nccc(C2(c3ccccc3Cl)CCNCC2)n1
Percent Effect (30 µM, 30.03 µM): 98.68%

CC1(C)CC(N(Cc2ccccc2)Cc2ncc[nH]2)CC(C)(C)N1.O=C(O)CC(O)(CC(=O)O)C(=O)O
Percent Effect (30.3 µM, […]): 10.45%

CCN1CCN(C)C2(CCN(Cc3ccsc3)CC2)C1=O.O=C(O)C(F)(F)F.O=C(O)C(F)(F)F
Percent Effect (30.3 µM, […]): -66.4%

O=C(O)C(F)(F)F.O=C1COC2(CCN(Cc3ccoc3)CC2)CN1
Percent Effect (30 µM, 30.03 µM): -33.82%

O=C(O)C(F)(F)F.O=C(c1cnccn1)N1CCCC2(CCN(c3ncccn3)C2)C1 (stereo unspecified)
Percent Effect (30 µM, 30.03 µM): -0.826%

CC(=O)N1CCN(S(=O)(=O)c2ccc(C)c(F)c2)CC1
Percent Effect (30 µM, 30.03 µM): 0.5413%

c1ccc2c(c1)CCN(c1nc(N3CCOCC3)c3nn[nH]c3n1)C2
Percent Effect (30.3 µM, […]): -17%

Cc1nc(CO[C@@H]2CN(Cc3ccsc3)[C@@H]3COC[C@@H]32)cs1.O=C(O)C(F)(F)F
Percent Effect (30 µM, 30.03 µM): -15.95%

CCOCCOC(C)C(=O)NCc1cn2cc(Br)ccc2n1 (stereo unspecified)
Percent Effect (30 µM, 30.03 µM): 14.67%

CCOCCCC(=O)NCc1cn2cc(Br)ccc2n1
Percent Effect (30 µM, 30.03 µM): 54.92%

CC(C)COCCC(=O)NCc1cn2cc(Br)ccc2n1
Percent Effect (30 µM, 30.03 µM): -7.155%
